For 20 molecules, max activity results are on record in PubChem BioAssay AID1259418 (Broad Institute, 2018).

Structures are written as SMILES. Among all 3,400 compounds or so, about 840 (25%) were called active. Inconclusive results (about 11%) are left out.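 The calls were made as follows: active = fitted half-maximal concentration of signal decrease at or below twice the sample's top tested concentration; inconclusive = flat curve between -70 and -30 percent, or poor fit; inactive = flat within 30 percent, signal rise, or potency above limit.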 Not all results are given here. Entries with a potency or affinity are not part of this list.

The nature of the assay: T. gondii growth inhibition with IFN-gamma, dose response, cell-based, ME49Luc, HeLa, luciferase, 72 h (AID 1259418). The following applies: T. gondii ME49Luc in IFN-y HeLa, hits give low values, -100% = high-dose IFN-γ control wells; at 19.5 µM unless noted.
As to `Clc1ccc(-c2nc(N3CCCc4ccccc43)c3ccccc3n2)cc1`, the max activity was 10.7% [at 0.35 µM] (inactive).

As for `Cc1nc(-c2cc(S(=O)(=O)N3CCCCC3C)c(C)s2)sc1C` (stereo not given), the max activity is -14.7% [at 5 µM] (inactive).

Regarding `Cc1nc(-c2ccc(F)cc2)sc1-c1ccc(SCc2cccc(C(F)(F)F)c2)nn1`, the max activity was -7.18% [at 0.16 µM] (inactive).

In the case of `Cc1cccc(-c2nc(Cn3nnc(-c4nc(-c5ccc(Cl)c(F)c5)no4)c3C)c(C)o2)c1`, the max activity was 6.89% (inactive).

For `COc1ccc2c(c1)NC1(CCN(C(=O)Cc3cccs3)CC1)c1cccn1-2`, the max activity is -16.4% [at 10 µM] (inactive).

On to `COc1cccc(-c2nc3c(s2)CN(S(=O)(=O)c2ccc(Cl)cc2)CC3)c1`, for which the max activity is -9.55% [at 0.16 µM] (inactive).

Turning to `Cc1ccc(C)c(-c2coc(-c3ccc(NC(=O)c4sccc4C)cc3)n2)c1`, the max activity is 16.8% [at 10 µM] (inactive).

With `Cc1nc(CCNC(=O)[C@H]2CCCN2C(=O)c2ccccc2Cl)cs1`, the max activity was 13.6% [at 0.35 µM] (inactive).

Regarding `Cc1oc(-c2cccc(Cl)c2)nc1Cn1nnc(-c2nc(-c3ccc(F)cc3)no2)c1C`, the max activity is -12.5% [at 0.16 µM] (inactive).

In the case of `CCOc1ccc(-c2nc(CN3CCN(C(=O)Nc4ccccc4CC)CC3)c(C)o2)cc1`, the max activity is 11.7% [at 2.6 µM] (inactive).

`COc1ccc(OC)c(NC(=O)N2CCN(Cc3nc(-c4cccc(Cl)c4)oc3C)CC2)c1`: the max activity was 24.8% [at 5 µM] (inactive).

As to `CCOc1ccc(-c2nc(CN3CCN(C(=O)Nc4ccc(C)cc4)CC3)c(C)o2)cc1`, the max activity is -22.9% (inactive).

Regarding `CCOc1ccc(-c2nc(CN3CCN(C(=O)Nc4ccccc4OCC)CC3)c(C)o2)cc1`, the max activity is 16% (inactive).

For `CCOc1ccc(-c2nc(CN3CCN(C(=O)Nc4cc(C)cc(C)c4)CC3)c(C)o2)cc1`, the max activity is -7.26% [at 0.16 µM] (inactive).

As for `CCOc1ccc(NC(=O)N2CCN(Cc3nc(-c4ccc(OCC)cc4)oc3C)CC2)cc1`, the max activity is 8.47% [at 5 µM] (inactive).

As for `CCOc1ccc(NC(=O)N2CCN(Cc3nc(-c4ccc(C)cc4)oc3C)CC2)cc1`, the max activity is 18.7% [at 2.6 µM] (inactive).

For `CCOc1ccc(-c2nc(CN3CCN(C(=O)Nc4ccc(CC)cc4)CC3)c(C)o2)cc1`, the max activity was 8.87% [at 1.35 µM] (inactive).

Turning to `Cc1ccc(NC(=O)COc2nc(C)nc3ccccc23)c(Br)c1`, the max activity was 23.6% (inactive).

`COC(=O)c1cc(Cl)ccc1NC(=O)COc1nc(C)nc2ccccc12`: the max activity is 15.7% [at 0.16 µM] (inactive).

As to `Cc1[nH]c2ccccc2c1C(=O)C(=O)NC1CC(=O)N(c2ccccc2)C1` (stereo not given), the max activity is 12.7% [at 2.6 µM] (inactive).
